Rows were chosen to be rich in hits. Some 3.4% of all compounds tested hit in one or more screens of this group.
ADAM17 inh – inhibits human ADAM17. P78536. recombinant ADAM17, EDANS/DABCYL FRET peptide cleavage. inhibition, % at 6.95 µM. 370,000 tested, 0.83% active;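 active means inhibition above the mean of compounds lying between control limits plus 3 SD, set per campaign, cut at about 8.5% in these data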;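 further: 0% = DMSO-only wells as the low control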
proKLK7 act – activators of human kallikrein-7 zymogen; P49862; 370,000 tested, 0.9% active; activation, % at 7 µM; AID 652039; purified proKLK7, EDANS-DABCYL substrate fluorescence; 100% is mature enzyme control, 0% vehicle;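 active means activation above the mean of all tested compounds plus 3 SD, computed per campaign excluding outliers beyond control limits, cut at about 13% in these data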
ADAM10 inh – inhibits human ADAM10. AID 720582. O14672. 370,000 tested, 0.62% active. recombinant ADAM10, EDANS/DABCYL FRET peptide cleavage, 3 h. inhibition, % at 7 µM;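 active means inhibition above a per-campaign cutoff equal to the mean of compounds falling between control-based bounds plus 3 SD, cut at about 20% in these data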;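 further: 0% = DMSO wells while the 100% control is not disclosed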
sPLA2-III inh – Inhibits HGIII-sPLA2 liposome hydrolysis, primary screen. Q9NZ20. QFRET BODIPY PC-A2 liposome hydrolysis, fluorescence. inhibition, % at 12.2 µM. 370,000 tested, 0.56% active. AID 743126;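 active means inhibition above mean plus 3 SD of compounds lying within the high and low control bounds, cut at about 19% in these data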;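 further: 0% = median of test compound wells and 100% = no enzyme DMSO wells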
CendR NRP1 mod – NRP-1/CendR interaction modulation; 360,000 tested, 0.85% active; AID 602438; inhibition, % at 25 µM; O14786; FAM-RPARPAR peptide binding to NRP-1, fluorescence polarization;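 active means inhibition or corrected inhibition above about 18%, plus a signal ratio from 0.5 to 1.5, limit read from the data, passing the limit was not always enough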
Target sequence (O14786 whole entry, looked up): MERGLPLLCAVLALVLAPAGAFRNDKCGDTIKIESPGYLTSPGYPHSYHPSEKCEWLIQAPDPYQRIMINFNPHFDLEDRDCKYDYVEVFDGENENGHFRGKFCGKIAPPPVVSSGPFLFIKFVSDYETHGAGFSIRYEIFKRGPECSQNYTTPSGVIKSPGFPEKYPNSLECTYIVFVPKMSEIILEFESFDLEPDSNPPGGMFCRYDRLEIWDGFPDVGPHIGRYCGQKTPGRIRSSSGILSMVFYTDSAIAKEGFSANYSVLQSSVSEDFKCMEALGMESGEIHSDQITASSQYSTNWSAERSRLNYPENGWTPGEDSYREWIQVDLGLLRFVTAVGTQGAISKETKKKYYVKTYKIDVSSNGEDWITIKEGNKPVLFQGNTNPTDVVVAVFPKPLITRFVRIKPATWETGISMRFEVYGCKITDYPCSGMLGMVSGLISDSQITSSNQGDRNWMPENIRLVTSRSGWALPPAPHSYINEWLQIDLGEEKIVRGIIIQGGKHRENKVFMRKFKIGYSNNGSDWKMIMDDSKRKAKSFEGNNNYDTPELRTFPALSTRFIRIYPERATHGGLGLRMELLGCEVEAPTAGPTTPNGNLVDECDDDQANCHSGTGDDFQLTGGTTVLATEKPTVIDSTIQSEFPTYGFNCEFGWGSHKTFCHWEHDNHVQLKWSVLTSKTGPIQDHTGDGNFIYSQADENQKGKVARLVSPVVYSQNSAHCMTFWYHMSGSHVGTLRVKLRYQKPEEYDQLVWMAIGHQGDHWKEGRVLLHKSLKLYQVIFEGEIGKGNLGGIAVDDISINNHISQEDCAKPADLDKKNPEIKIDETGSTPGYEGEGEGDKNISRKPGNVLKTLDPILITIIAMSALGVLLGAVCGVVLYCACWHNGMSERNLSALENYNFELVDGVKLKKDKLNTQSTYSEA
* marks the source's active call; other numbers are inactive results; i = inactive; nt = no result given.

SMILES	ADAM17 inh	proKLK7 act	ADAM10 inh	sPLA2-III inh	CendR NRP1 mod
N/C(=N\OC(=O)c1ccc(Cl)cc1)c1ccccn1	-1.7	0.0	2.3	7.2	19.8*
CC(=O)N[C@@H](C)CCc1ccc(Oc2ccc(OC(C)C)nc2)cc1	-1.6	nt	3.7	-2.8	nt
Cc1nn(-c2ccccc2)c(N2CCCC2)c1/C=C1\N=C(c2ccccc2)OC1=O	-3.2	-0.2	-10.0	12.2	75.7*
CC(C)NC(=O)N[C@@H]1C[C@@H]2O[C@H](CO)CC[C@@H]2O[C@@H]1CCc1ccc(-c2ccccc2F)cc1	0.9	0.4	2.4	-2.2	nt
c1cn2cc(-c3ccc(CN4CCOCC4)cc3)ccc2n1	-6.8	-0.4	-29.0	0.5	6.4
O=C(NCC(c1ccccc1)c1ccccc1)[C@H](Cc1c[nH]c2ccccc12)NC1(C(=O)NC2CCCCC2)CCCC1	-3.1	nt	1.8	3.4	nt
CC(=NNC(=O)c1ccncc1)c1ccc2ccccc2c1O	-2.5	-2.4	0.7	20.4*	144.2
COC(=O)[C@H](C)NC(=O)c1cc2c(cn1)[nH]c1ccccc12	-37.4	7.8	-119.4	-0.2	-11.1
Cn1cccc1C(=O)N1CCN(S(=O)(=O)c2cccc3ccccc23)CC1	1.1	0.3	8.1	-5.8	nt
Cc1ccc2c(C)c(C(=O)Nc3ccc(S(N)(=O)=O)cc3)oc2c1C	-9.7	-4.2	-22.1	5.7	39.6*
CCCOc1ccc(C(=O)NNC(=S)NC(=O)c2ccccc2)cc1	3.4	-0.1	7.3	20.3*	-6.9
CCN(CC)C(=O)CC[C@H]1CC[C@]2(CCCN(Cc3cccc4ccccc34)C2)O1	0.2	0.2	4.4	-1.6	nt
CC(C)=CCOc1ccc2ccc(=O)oc2c1	-187.4	4.2	i	-3.2	10.4
CC(=O)Oc1cc2cccc(OC(C)=O)c(=O)c2c(OC(C)=O)c1OC(C)=O	nt	nt	nt	nt	30.4*
CCC(=O)N1CCCc2cc(S(=O)(=O)CCC(=O)Nc3ccccc3C)ccc21	-5.8	0.4	-7.7	8.1	27.9*
CCCCNC(=O)CSc1nc2ccsc2c(=O)n1C1CCN(C(=O)OCC)CC1	0.1	-0.7	20.4*	6.0	-4.5
Cc1cc(NC(=O)COC(=O)C2CCN(S(=O)(=O)c3ccccc3)CC2)c([N+](=O)[O-])cc1C	5.9	-0.6	19.0	-0.6	23.3*
CN1C(=O)CC2(C)C1=CCc1scnc12 (stereo unspecified)	-2.3	5.5	-11.2	-5.8	18.8*
CSc1ncccc1C(=O)OCC(=O)NC1CCCCC1	-2.2	-0.7	-13.2	2.6	22.8*
CCCC(=O)N1CCC[C@]2(CC[C@H](CCC(C)=O)O2)C1	-5.2	-0.5	-7.8	15.5	nt
Cc1ccc(/C=N/NC(=O)CSc2nnc(-c3ccc(Cl)cc3)n2-c2ccccc2)o1	1.5	0.0	3.5	-24.6	43.1*
CCOC(=O)C(C)Sc1nc2ccccc2c(=O)n1CC (stereo unspecified)	-2.8	0.5	-1.6	-1.3	41.5*
CN(C)CCn1c(=O)n(-c2ccc(F)cc2)c(=O)c2c3c(sc21)CCCCC3	-3.0	0.0	-1.5	-10.8	34.8*
Cc1ccc2nc3[nH]c(=O)[nH]c(=O)c3c(N)c2c1	-292.2	6.8	i	3.3	1.6
COc1ccccc1C(=O)NC(=S)/C=C1/N(C)c2ccccc2C1(C)C	5.8	0.8	14.1	20.1*	-45.3
SMILES	ADAM17 inh	proKLK7 act	ADAM10 inh	sPLA2-III inh	CendR NRP1 mod
C[C@H]1CN([C@@H](C)CO)C(=O)c2cccc(NC(=O)Nc3ccc(C(F)(F)F)cc3)c2O[C@@H]1CN(C)C(=O)Nc1ccc(F)cc1	6.4	0.0	23.3*	-27.4	6.4
O=C(O)c1ccccc1SCC(=O)N1CCCCC1	-4.4	0.5	-5.1	-0.1	27.6*
Cc1ccc(S(=O)(=O)N2CCCC(C(=O)NCCN3CCC(Cc4ccccc4)CC3)C2)cc1 (stereo unspecified)	0.1	0.2	-10.4	-6.1	nt
Cc1noc(/C=C/N(C)C)c1S(=O)(=O)N1CCN(c2ccc(F)cc2)CC1	-3.1	-0.6	0.9	11.8	-2.0
CC(C)C[C@H](NC(=O)c1[nH]cnc1C(=O)Nc1ccc(CNC(=O)OC(C)(C)C)cc1)C(=O)OCc1ccccc1	-1.3	0.1	5.1	2.8	13.8
COc1ccc(OCC(=O)Nc2c(Cl)ccc3nsnc23)cc1	1.5	-0.3	7.4	0.4	12.9
Cc1ccc(C(c2c(C)nn(-c3ccccc3)c2N)c2c(C)nn(-c3ccccc3)c2N)cc1	2.9	-0.1	-3.4	7.7	30.2*
COc1ccc(Cl)cc1S(=O)(=O)N1CCN(c2ccc(F)cc2)CC1	0.4	0.8	7.4	-10.4	29.1*
C/C(=C/c1[nH]c(N)[n+](CC2CC2)c1Cc1ccccc1)Cn1[nH]c(=O)n(-c2ccccc2)c1=O	-3.0	0.7	-4.3	1.2	nt
O=C1C(Cl)=C(NS(=O)(=O)c2ccc([N+](=O)[O-])cc2)C(=O)c2ccccc21	1.2	0.0	6.7	-4.7	25.8*
CCC(C)(C)n1nnnc1C(c1cc2cc(OC)c(OC)cc2[nH]c1=O)N1CCc2ccccc21 (stereo unspecified)	-33.5	-6.4	-113.9	-17.6	-10.1
CCOC(=O)c1cnn(-c2c(Cc3ccccc3)c(C)nc3c(-c4ccccc4)c(C)nn23)c1N	10.0*	-0.6	10.0	2.2	-6.8
CN(C)CCCN(C(=O)c1ccc2c(c1)CCCC2)c1nc2ccc(Cl)cc2s1	8.7*	0.4	17.3	-25.1	10.0
O=C(O)C1=C[C@@H](c2ccc(C(F)(F)F)cc2)C[C@@H](OCCCCO)O1	-1.5	0.4	-3.0	-2.1	27.5*
COc1ccc(-c2ccnc3nc(N4CCOCC4)nn23)cc1	-438.9	44.2*	i	3.3	1.5
COC(=O)C1N2C(=O)[C@@H](NC(=O)COc3ccccc3)[C@H]2SC1(C)C (stereo partly specified)	-1.8	-0.2	6.8	5.2	31.1*
Cc1ccc(C(=O)C2CCN(CC(=O)N3CCOCC3)CC2)cc1	-0.3	-0.6	1.3	2.8	nt
COc1cccc(CNc2nc3cc(-c4ccc(OC)cc4C)sc3c(=O)n2C)c1	1.9	-2.3	-4.9	-35.5	25.0*
COCc1cccc(-c2csc(C(C)(O)c3ccccc3)n2)c1 (stereo unspecified)	-0.9	-0.3	3.1	-3.5	40.6*
Cc1cccn2c(=O)c3cc(C(=O)NCCc4ccccc4)c(=N)n(Cc4ccco4)c3nc12	-218.2	-8.2	i	5.3	-5.6
COc1ccc(C(=O)NCC2CCCO2)cc1 (stereo unspecified)	1.2	-0.7	3.8	-3.2	4.1
Cc1cccc(C(=O)O/N=C(\N)c2ccc(Cl)cc2)c1	1.4	-0.4	-4.2	-0.4	9.6
COc1cc2c(C#N)c(N3CCN(c4ccccc4OC)CC3)nc(N)c2c(N)n1	-40.8	-11.6	-148.7	-0.1	-8.2
CC(C)C[C@H]1COc2cccc(F)c2S(=O)(=O)N1Cc1cn(Cc2ccco2)nn1	-4.2	0.7	-1.5	-0.5	nt
Cc1ccccc1C(=O)NC1CCCCN(Cc2cccc(C(F)(F)F)c2)C1=O (stereo unspecified)	-2.8	0.3	0.3	6.7	nt
COC(=O)c1ccc(Cn2ccc3ccc(-c4ccc5ccn(C(=O)c6ccc(C)cc6)c5c4)cc32)cc1	1.1	-0.9	-10.4	0.4	nt

From PubChem BioAssay
